Among the data in PubChem BioAssay AID463173 (ICCB-Longwood Screening Facility, Harvard Medical School, 2010) are survival values, retold here.

Hit rate of the full screen: of about 52,000 compounds, about 4,300 (8.3%) were called active. The list comes from a sample in which actives are over-represented; it also holds similar structures and randomly drawn compounds. A number with no mark means an inactive call. Rule as the data show it: active = survival mostly below about 52% (no sharp cut-off); inactive = mostly above about 56%.

For the assay, the system named is DeltatarO mutant. The assay is described as follows: growth inhibition of S. aureus wild type versus tarO mutant, primary screen, teichoic acid synthesis inhibitors, RN4220, OD600 (AID 463173). The following applies: OD600, 18 h, active compounds read low, screened at 18.75 µg/mL (by protocol).
`COc1ccccc1NC(=O)Cn1c(=O)n(CC(=O)NCc2ccccc2Cl)c(=O)c2sccc21`: the survival is 172%.

For the compound `Cc1cccc(C)c1Nc1c(-c2ccsc2)nc2ccc(Cl)cn12`, the survival is 80%.

Take `COc1ccc(-c2cc(C(F)(F)F)nc(SCC(=O)N3CCCCC3)n2)cc1OC`: the survival was 71%.

As for `Cc1ccc(-c2nc3ccccn3c2Nc2ccc3c(c2)OCO3)cc1`, the survival was 73%.

`CCn1nc(-c2ccccc2)c(-c2ccccc2)c(C(=O)Nc2nc(C)c(C(C)=O)s2)c1=O`: the survival was 53%.

In the case of `CCOC(=O)Cn1c(=O)c2c(nc3n2CCN3c2ccc(CC)cc2)n(C)c1=O`, the survival was 79%.

As to `COc1ccc(Cl)cc1NC(=O)c1cc(S(=O)(=O)N(C)Cc2ccccc2)ccc1F`, the survival was 74%.

Regarding `O=C1c2[nH]nc(-c3ccccc3O)c2C(c2cccc(OCc3ccccc3)c2)N1CCO` (stereo not drawn), the survival was 67%.

As for `COc1ccc(-c2cn3nc(N4CCC(C(=O)Nc5cccc(OC)c5)CC4)sc3n2)cc1`, the survival was 94%.

`Cc1cc(N2CCCCC2)nc2ccc(NC(=O)c3cccc(Cl)c3)cc12`: the survival is 0% (active).

On to `O=C(/C=C/c1ccccc1)C1=C(O)C(=O)N(CCO)C1c1ccc2c(c1)OCO2` (stereo not drawn), for which the survival is 79%.

On to `O=C1COc2cc(S(=O)(=O)CCC(=O)NC3CCCCC3)c(Cl)cc2N1`, for which the survival is 93%.

Consider `COc1c(Cl)cc(Cl)cc1CNCCSc1nnnn1C`, for which the survival is 74%.

For the compound `Cc1ccc2nc(-c3ccc(Cl)c(NC(=O)COc4ccc([N+](=O)[O-])cc4)c3)oc2c1`, the survival was 54%.

As for `CC(C)(C)c1ccc(NC(=O)CSc2nnc3scc(-c4ccccc4)n23)cc1`, the survival was 41% (active).

Turning to `Cc1ccc(NC(=O)COCc2cc(-c3cccs3)on2)cc1Cl`, the survival is 57%.

Take `O=C(Cn1cnc(S(=O)(=O)N2CCCC2)c1)Nc1cccc(F)c1`: the survival was 91%.

Regarding `COc1ccc(NC(=O)c2ccco2)cc1NC(=O)C(C)(C)Oc1ccc(Cl)cc1`, the survival was 40% (active).

Turning to `O=C(C1CCC(CNS(=O)(=O)c2ccc(Br)s2)CC1)N1CCN(c2ccc(F)cc2)CC1` (stereo not drawn), the survival was 74%.

On to `Cc1ccc(-n2nc(C)c3nc(CCC(=O)Nc4ccc(F)cc4)c(=O)n(C)c32)cc1`, for which the survival is 73%.

As to `CC(C(=O)c1ccccc1)C1(O)C(=O)Nc2ccccc21` (stereo not drawn), the survival was 94%.

For the compound `Cc1ccc(-n2ncc(C(=O)NC3CCCC3)c2C2CCN(C(=O)OC(C)(C)C)CC2)c(C)c1`, the survival is 70%.

With `CCOC(=O)c1c(C)n(-c2ccccc2)c2ccc(OC(=O)c3cccc(C)c3)cc12`, the survival was 63%.
